Laboratory results published in PubChem BioAssay AID1510 (The Scripps Research Institute Molecular Screening Center, 2009).
The campaign covered roughly 220,000 compounds. About 570 (0.26%) were called active. This is one part of a sample in which actives are shown more often than they occur. No stated cut-off is given here; in the data, active means inhibition above about 29%; inactive means the rest.

What follows are compounds tested against Sphingosine 1-phosphate receptor 4 (Homo sapiens) (UniProt O95977) (assay: blockers of human S1P4 receptor – cell-based, primary screen (AID 1510;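 further: 0% = wells stimulated with agonist and 100% = vehicle wells without agonist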)). Conditions: S1P4-expressing cells, antagonist mode, reporter read-out; at 4.98 µM; active compounds read high.
Sequence of Sphingosine 1-phosphate receptor 4 (Homo sapiens) (O95977 whole entry, looked up): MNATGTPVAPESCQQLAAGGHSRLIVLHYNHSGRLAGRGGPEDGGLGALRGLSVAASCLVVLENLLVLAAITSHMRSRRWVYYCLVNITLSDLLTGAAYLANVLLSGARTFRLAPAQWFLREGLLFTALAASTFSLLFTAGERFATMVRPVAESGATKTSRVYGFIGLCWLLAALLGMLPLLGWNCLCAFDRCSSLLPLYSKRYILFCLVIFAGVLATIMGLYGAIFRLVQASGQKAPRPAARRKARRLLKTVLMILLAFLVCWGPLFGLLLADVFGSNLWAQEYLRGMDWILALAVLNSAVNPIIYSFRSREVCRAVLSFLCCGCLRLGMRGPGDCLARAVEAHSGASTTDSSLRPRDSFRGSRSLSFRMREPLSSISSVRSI

Question: `COc1ccc(NC(=O)c2cn(-c3ccccc3)nc2SC)cc1` was tested. Which inhibition did it give?
Answer: Its inhibition is -1.4% (inactive).

Question: How did the inhibition turn out when `Cc1nn(-c2ccccc2)c(C)c1NC(=O)CCl` was run?
Answer: The inhibition was -19.8% (inactive).

Question: How did the inhibition turn out when `O=C(Nc1ccc(F)cc1)N1CCN(c2ccc(F)cc2)CC1` was run?
Answer: The inhibition was -44% (inactive).

Question: How did the inhibition turn out when `C=C(C)CNC(=S)Nc1ccc(S(=O)(=O)Nc2cnc3ccccc3n2)cc1` was run?
Answer: Its inhibition is 2.29% (inactive).

Question: Which inhibition does the source give for `Nc1nonc1-c1nc2ccccc2n1Cc1ccc(F)cc1` here?
Answer: The inhibition was 38.9% (active).

Question: Which inhibition does the source give for `CCOC(=O)c1sc(NC(=O)CSc2nc(O)c(Cc3ccccc3)c(=O)[nH]2)nc1C` here?
Answer: The inhibition was -8.89% (inactive).

Question: With `C/C(=N/O)c1ccc(N2C(=O)C3C4C=CC(C3C2=O)C2C3C(=O)N(c5ccc(/C(C)=N/O)cc5)C(=O)C3C42)cc1` (centres undefined) as the compound, how does the inhibition read?
Answer: Its inhibition is -4.36% (inactive).

Question: `COC(=O)C1=C(Nc2ccc(C)cc2)C=C(C)C(C(=O)OC)C1c1ccc(F)cc1` (centres undefined) was tested. Which inhibition did it give?
Answer: The inhibition was -18% (inactive).

Question: How did the inhibition turn out when `CC1(C)CCCC2=C1CC1C(=O)N(c3ccccc3)C(=O)C1C2` (centres undefined) was run?
Answer: Its inhibition is -11.5% (inactive).

Question: For `CNS(=O)(=O)c1ccc(NC(=O)C2CC(=O)N(c3ccc(Cl)cc3)C2)cc1` (centres undefined), which inhibition is on record?
Answer: Its inhibition is 12.8% (inactive).

Question: `O=C(Nc1ccc(Cl)cc1)c1ccsn1` was tested. Which inhibition did it give?
Answer: Its inhibition is 4.84% (inactive).

Question: `Cn1c(CCC(=O)OCC(=O)NCc2ccccc2Cl)nc(=O)c2ccccc21` was tested. Which inhibition did it give?
Answer: Its inhibition is -5.53% (inactive).

Question: Which inhibition does the source give for `O=C(Nc1nnc(SCc2ccccc2Cl)s1)c1cccc([N+](=O)[O-])c1` here?
Answer: Its inhibition is -13.5% (inactive).

Question: Which inhibition does the source give for `COc1ccccc1CNC(=O)Cn1c(=O)oc2cc(Cl)ccc21` here?
Answer: The inhibition was 0.8% (inactive).

Question: For `Cc1nn(CC#N)c(=O)n1N(C)c1ncc(C(F)(F)F)cc1Cl`, which inhibition is on record?
Answer: Its inhibition is -4.17% (inactive).

Question: For `Cc1cc(C)n(-c2nnc(N3CCN(c4ccccc4)CC3)nn2)n1`, which inhibition is on record?
Answer: Its inhibition is 9.76% (inactive).

Question: Which inhibition does the source give for `Cc1nc([N+](=O)[O-])cn1CC(=O)Nc1ccc2c(c1)OCO2` here?
Answer: Its inhibition is -4.57% (inactive).

Question: For `Cc1cc(/C=N/NC(N)=O)c(C)n1C1CCCCC1`, which inhibition is on record?
Answer: Its inhibition is 16.8% (inactive).

Question: Which inhibition does the source give for `COc1ccc(NC(=O)COC(=O)c2ccncc2)c(OC)c1` here?
Answer: The inhibition was -5.29% (inactive).

Question: For `CCOc1ccc(C(=O)Nc2cccc(-c3ccc4nncn4n3)c2)cc1`, which inhibition is on record?
Answer: Its inhibition is 0.94% (inactive).

Question: For `Fc1ccc(Nc2nnns2)cc1`, which inhibition is on record?
Answer: The inhibition was -8.7% (inactive).

Question: Which inhibition does the source give for `CCc1ccc2ncc(C(=O)c3ccccc3)c(N3CCOCC3)c2c1` here?
Answer: The inhibition was -14.8% (inactive).

Question: For `CC(C)(C)NC(=O)C(=O)NCc1ccncc1`, which inhibition is on record?
Answer: The inhibition was -14.6% (inactive).

Question: Which inhibition does the source give for `CCc1ccc(S(=O)(=O)NCC(O)COc2ccc(OC)cc2)cc1` (centres undefined) here?
Answer: The inhibition was 2% (inactive).

Question: How did the inhibition turn out when `CCCCCC1CCC(c2nnc(SCC(C)=O)o2)CC1` (centres undefined) was run?
Answer: Its inhibition is -13.8% (inactive).

Question: How did the inhibition turn out when `O=C(CC1NCCNC1=O)Nc1cc(Cl)cc(Cl)c1` (centres undefined) was run?
Answer: The inhibition was -3.46% (inactive).

Question: For `CC(C)NC(=O)NCCCCCCS(C)=O` (centres undefined), which inhibition is on record?
Answer: Its inhibition is -8.38% (inactive).

Question: For `O=c1c2cc(-c3ccccc3)sc2nc2n1N=C(c1cccs1)CS2`, which inhibition is on record?
Answer: Its inhibition is -3.31% (inactive).

Question: With `Cc1cc(C)nc(S/C=C/C(=O)c2ccccc2)n1` as the compound, how does the inhibition read?
Answer: Its inhibition is 54.5% (active).

Question: `O=C(CO/N=C/c1ccccc1O)NNC(=O)c1ccccc1Cl` was tested. Which inhibition did it give?
Answer: Its inhibition is -12.4% (inactive).

Question: Which inhibition does the source give for `Cc1ccc(SC(CC(=O)c2ccc(C(C)(C)C)cc2)C(=O)O)cc1` (centres undefined) here?
Answer: Its inhibition is 26% (inactive).

Question: Which inhibition does the source give for `CC1CCCC(NC(=O)c2cccc(N3CCCC3=O)c2)C1C` (centres undefined) here?
Answer: Its inhibition is -7.04% (inactive).

Question: With `O=C(Nc1ccc(Cl)cc1)Nc1ccc(C(=O)N2CCOCC2)cc1` as the compound, how does the inhibition read?
Answer: The inhibition was 6.4% (inactive).

Question: For `CC(C)(C)C(=O)NCCCNc1ccc([N+](=O)[O-])cc1`, which inhibition is on record?
Answer: The inhibition was 4.36% (inactive).

Question: For `O=C(O)c1ccn(COc2ccc(Br)cc2)n1`, which inhibition is on record?
Answer: Its inhibition is 3.75% (inactive).

Question: How did the inhibition turn out when `CCOc1ccc(S(=O)(=O)Nc2ccncc2)c(C)c1C` was run?
Answer: Its inhibition is 8.19% (inactive).

Question: `CC(NCc1ccccc1OC1CCCC1)c1ccccc1` (centres undefined) was tested. Which inhibition did it give?
Answer: The inhibition was 27.7% (inactive).

Question: Which inhibition does the source give for `Cc1cccc(C(=O)Nc2ccccc2C(=O)NCc2cccnc2)c1` here?
Answer: The inhibition was -7.4% (inactive).

Question: `CC(C)c1ccc(Nc2ncccc2C#N)cc1` was tested. Which inhibition did it give?
Answer: The inhibition was -16.8% (inactive).

Question: `O=C(Cc1ccc(-c2ccccc2)cc1)NC(c1ccccc1)c1ccccc1` was tested. Which inhibition did it give?
Answer: Its inhibition is -5.23% (inactive).

Question: For `COC(=O)c1ccc(S(=O)(=O)NCc2ccccc2)n1C`, which inhibition is on record?
Answer: Its inhibition is -20.7% (inactive).

Question: Which inhibition does the source give for `CS(=O)(=O)c1ccc(Cl)c(NC(=O)Nc2ccccc2)c1` here?
Answer: Its inhibition is 17.2% (inactive).

Question: With `Cc1cc(SCC(=O)c2ccccc2)nc(SCC(=O)c2ccccc2)n1` as the compound, how does the inhibition read?
Answer: The inhibition was -17.1% (inactive).

Question: `Cn1c(=O)c2c(nc(N/N=C/c3cccs3)n2Cc2ccc(Br)cc2)n(C)c1=O` was tested. Which inhibition did it give?
Answer: Its inhibition is -19.2% (inactive).
